64 molecules from PubChem BioAssay AID504834 (National Center for Advancing Translational Sciences (NCATS), 2011) can be followed below.

The campaign covered roughly 320,000 compounds. About 22,000 (6.9%) were called active. Entries that show only a call come without a potency. Inconclusive results (about 27%) are left out. The sample holds actives, similar compounds and a random draw of the others, so the mix is not that of the screen. A number with no mark means an inactive call. The call rests on the fitted dose curve; in most records, active means well fitted inhibition curve with a large enough effect; inconclusive means small, poorly fitted or top-dose-only effect, or another doubt; inactive means no such curve, though single readings can be large or run the other way.
Potency means the concentration at half of the fitted maximal effect.

The experiment in a line: Primary qHTS for delayed death inhibitors of the malarial parasite plastid, 96 hour incubation. The following applies: P. falciparum luciferase reporter growth; series mostly up to 28.7 µM. In short, it runs like this: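 Infected RBCs, 2% Hct / 0.05% parasitemia final; luciferase-reporter P. falciparum; cpd 96 h, 37 C, 5% CO2; luciferase detection reagent; luminescence.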
As to `CCOCCCNC(=O)C(NC(=O)c1ccc(=O)[nH]c1)c1ccc(C)cc1` (centres undefined), the Potency result was “inactive”.
As to `Cc1cnc(C(=O)OCc2c(C)cc(C(C)(C)C)cc2C)cn1`, the Potency result was “inactive”.
Consider `O=C(Nc1ccc(F)cc1)C1CCN(C(=O)c2ccc([N+](=O)[O-])cc2)CC1`, for which the activity change, negative = inhibition is 31.7% [at 5.75 µM].
Turning to `Cc1cccc(-n2nc3c(c2NC(=O)c2cc4ccccc4o2)CS(=O)(=O)C3)c1`, the Potency entry is “inactive”.
Turning to `O=C(Cn1nnc(-c2ccccc2)n1)NC(=O)NC1CCCC1`, the Potency result was “inactive”.
Consider `O=C(c1cc(-c2ccncc2)nc2ccccc12)N1CCC2(CC1)OCCO2`, for which the Potency is 4.15 µM (active).
The same measure, in the same setting: in the case of `COc1ccc(C(=O)n2nc(C)c(Br)c2C)cc1OC` it was “inactive”; in that of `C=CCNC(=S)N1CCc2[nH]c3ccccc3c2C1`, “inactive”.
Regarding `O=C(CCN1C(=O)[C@H]2CC=CC[C@H]2C1=O)NCc1nc(-c2ccccc2)no1`, the Potency result was “inactive”.
Same read-out and setting: in the case of `CCOc1cc(C(=S)N2CCOCC2)ccc1OS(=O)(=O)c1ccc(Br)cc1` it was “inactive”.
`Cc1ccc(S(=O)(=O)N2CCOCC2)cc1NC(=O)COC(=O)c1cnccn1`: the Potency entry was “inactive”.
Turning to `CSc1ncccc1C(=O)NCc1ccccc1Cl`, the Potency result was “inactive”.
Regarding `Cc1nc2ccccc2c(=O)n1-c1ccc(Cl)cc1Cl`, the Potency entry is “inactive”.
Same read-out and setting: in the case of `COCc1cc(C)n(CC(=O)NCC2CCCO2)c(=O)c1C#N` (centres undefined) it was “inactive”; in that of `O=C(NC1CC1)c1cccc(Br)c1`, “inactive”; in that of `O=C(COc1ccc(Cl)cc1Cl)N/N=C/c1ccccn1`, “inactive”.
Same read-out and setting: in the case of `C/C(=N\NC(=S)NCc1ccccc1)C1CCCCC1` it was 6.57 µM (active).
Same read-out and setting: then `O=C(c1cc2nc(-c3ccccc3)cc(-c3ccccc3)n2n1)N1CCC2(CC1)OCCO2`, with “inactive”; and `Cc1ccc(N2CC(C(=O)NCCS(=O)(=O)N3CCN(c4ccccc4)CC3)CC2=O)cc1` (centres undefined), with “inactive”.
On to `Cc1ccc(/C=C/C(=O)OCC(=O)NCc2ccc(Cl)cc2)o1`, for which the Potency entry is “inactive”.
On the same count and under the same terms, in the case of `Cc1onc(NC(=O)c2ccc([N+](=O)[O-])o2)c1Br` it was 5.86 µM (active); in that of `CCOCCc1nn2c(=O)cc(CSCC(=O)Nc3cccc(C)c3C)nc2s1`, “inactive”; in that of `CCOC(=O)c1c(-c2ccc(C)cc2)csc1/N=C(\C)C1=C(O)c2ccccc2C1=O`, “inactive”.
Turning to `Cc1ccccc1NC(=O)Cc1nc(COC(=O)c2ccc(C(F)(F)F)cc2)cs1`, the Potency result is “inactive”.
Still for that read-out and setting: in the case of `N#CC(C#N)=CN=c1ccn(Cc2ccc(Cl)cc2Cl)cc1` it was 1.17 µM (active); in that of `CC(=O)Nc1ccc(/C=C/C(=O)c2ccccc2)cc1`, “inactive”; in that of `Cc1cccc(-c2nc(Nc3ccc(O)cc3)c3ccccc3n2)c1`, “inactive”.
The same measure, in the same setting: in the case of `Cc1cc(N2CCN(c3ccc(F)cc3)CC2)n2ncnc2n1` it was “inactive”.
Take `Cc1ccc(CNS(=O)(=O)c2ccc3c(c2)N(C)CCO3)cc1`: the Potency entry was “inactive”.
`CCOC(=O)c1ccccc1NC(=O)COC(=O)C(Cc1c[nH]c2ccccc12)NC(C)=O` (centres undefined): the Potency result is “inactive”.
Regarding `CN(C(=O)CSc1nnc(-c2ccc3c(c2)OCO3)o1)C1CCS(=O)(=O)C1` (centres undefined), the Potency entry is “inactive”.
Still for that read-out and setting: in the case of `NS(=O)(=O)c1ccc(NC(=S)NC(=O)c2cccnc2)cc1` it was “inactive”.
The same measure, in the same setting: in the case of `Cc1nc2c(-c3ccc(F)cc3)c(C)nn2c(C)c1CCC(=O)N1CCN(c2ccccn2)CC1` it was 7.38 µM (active).
In the case of `COc1cccc(C(=O)NNC(=O)c2ccccc2Br)c1`, the Potency entry was “inactive”.
Turning to `O=C(OCC(=O)N1CCCC1=O)c1cc(S(=O)(=O)N2CCOCC2)ccc1Cl`, the Potency entry was “inactive”.
`O=C(Nc1cc2c3c(c1)CC(=O)N3CCC2)c1ccccc1F`: the Potency result was “inactive”.
On the same count and under the same terms, then `CC(NC(=O)C1CCC(CNc2c(N3CCOCC3)c(=O)c2=O)CC1)c1ccccc1` (centres undefined), with 13.1 µM (active); and `CSC1=NCCN1C(=O)Cc1cccc2ccccc12`, with “inactive”; and `CCCCN(CCCC)CCNC(=O)CN1C(=O)COc2ccc(S(=O)(=O)N3CCOCC3)cc21`, with “inactive”.
Same read-out and setting: in the case of `CC(=O)NS(=O)(=O)c1ccc2c(c1)Cc1cc(S(=O)(=O)NC(C)=O)ccc1-2` it was “inactive”; in that of `Cc1cccc(Nc2nc3c(S(=O)(=O)c4ccccc4)nnn3c3ccccc23)c1C`, 0.465 µM (active).
The same measure, in the same setting: in the case of `COc1ccc(CCNC(=O)COC(=O)Cc2cccc(F)c2)cc1` it was “inactive”; in that of `CC(=O)N1CCc2cc(S(=O)(=O)NC3CCCCC3)ccc21`, “inactive”.
In the case of `O=C(NCc1ccco1)C1CCCN1S(=O)(=O)c1ccccc1C(F)(F)F` (centres undefined), the Potency entry is “inactive”.
Turning to `Cc1cs/c(=N\N=C\c2ccc(O)cc2)n1Cc1ccco1`, the Potency entry was “inactive”.
In the case of `COCCOC(=O)C1=C(C)N=c2s/c(=C\c3cccs3)c(=O)n2C1c1cccs1` (centres undefined), the Potency is 8.28 µM (active).
Same read-out and setting: then `O=S(=O)(NCc1cccnc1)c1ccc(Br)s1`, with “inactive”; and `COc1cc(NC(=S)N2CCCC(C)C2)cc(OC)c1OC` (centres undefined), with 10.4 µM (active).
On the same count and under the same terms, then `COc1ccccc1CNC(=O)C1CCN(S(=O)(=O)c2ccc3c(c2)OCCO3)CC1`, with “inactive”; and `CCN(CC)C(=O)c1ccc(O)c(OC)c1`, with “inactive”; and `CCCn1c(=O)c2c(C(F)(F)F)cc(-c3cccs3)nc2n(CCC)c1=O`, with “inactive”.
The same measure, in the same setting: in the case of `Cc1ccc(OCC(=O)NCCCNC(=O)c2ccco2)cc1C` it was “inactive”; in that of `Cc1cc(C)cc(NC(=O)c2cccc(NC(=O)C3C4CC5OC(=O)C3C5C4)c2)c1` (centres undefined), 0.0738 µM (active).
For the molecule `COc1cccc(C(=O)N2CCC(n3nccc3NC(=O)C3CCOC3)CC2)c1` (centres undefined), the Potency entry was “inactive”.
In the case of `CSc1nnc2ccc(-c3ccc(C)cc3)nn12`, the Potency entry was “inactive”.
Same read-out and setting: then `Cc1ccc(C(=O)C[n+]2cc(-c3ccccc3)n3c2CCCCC3)cc1`, with 0.415 µM (active); and `Cc1cc(NC(=O)CSc2nnnn2-c2ccc(F)cc2)no1`, with “inactive”.
On the same count and under the same terms, in the case of `CCOc1cc(N2CCOCC2)c(OCC)cc1NC(=O)COc1cccc(Cl)c1` it was “inactive”; in that of `CC(C)=CCC/C(C)=C/C(=O)O`, “inactive”; in that of `CCN(C(=O)CSc1ncnc2c1cnn2-c1ccccc1)C1CCS(=O)(=O)C1` (centres undefined), “inactive”.
For `Cc1ccc(S(=O)(=O)N2CCN(C(=O)c3ccccc3-c3nc4ccccc4s3)CC2)c(C)c1`, the Potency result was “inactive”.
On the same count and under the same terms, then `Cc1ccccc1CSCCNC(=O)c1ccc(N(C)S(=O)(=O)c2ccccc2)cc1`, with “inactive”; and `COc1ccccc1Oc1ccc(N2CC(C(=O)OCC(=O)c3ccc(F)cc3)CC2=O)cc1` (centres undefined), with “inactive”.
Still for that read-out and setting: in the case of `Cc1cccc(NC(=O)c2ccc3c(=O)n(CC4CCCO4)c(=S)[nH]c3c2)c1` (centres undefined) it was “inactive”.
